Data taken from the supplement of paper PMC11001985.
A number with no mark means an inactive call.

compound: C#CCNC(=O)CCSSCCC(=O)NCCc1ccc(C=O)c(C=O)c1; assay: lysine labeling ratio R10:1 (500 µM / 50 µM probe), SILAC-ABPP in living cells; higher = lower intrinsic lysine reactivity toward the probe, active = 2 or less; conditions: HeLa; probe concentrations 500 vs 50 µM
Method in brief: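 Measurements came from LC-MS/MS on a TIMS-TOF Pro of mixed SILAC light and heavy HeLa lysates after click to biotin-azide, trypsin digestion, neutravidin capture, DTT release and alkylation. Before lysis, the living cells sat in PBS at room temperature with 50 µM or 500 µM of an alkyne-tagged, disulfide-linked lysine probe, and labels were swapped forward and reverse. R per lysine is the median across both swap directions of the filtered median high-probe/low-probe MS1 peptide ratio. The cap is 20.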

Chain of UniProt P11717 (P11717 whole entry): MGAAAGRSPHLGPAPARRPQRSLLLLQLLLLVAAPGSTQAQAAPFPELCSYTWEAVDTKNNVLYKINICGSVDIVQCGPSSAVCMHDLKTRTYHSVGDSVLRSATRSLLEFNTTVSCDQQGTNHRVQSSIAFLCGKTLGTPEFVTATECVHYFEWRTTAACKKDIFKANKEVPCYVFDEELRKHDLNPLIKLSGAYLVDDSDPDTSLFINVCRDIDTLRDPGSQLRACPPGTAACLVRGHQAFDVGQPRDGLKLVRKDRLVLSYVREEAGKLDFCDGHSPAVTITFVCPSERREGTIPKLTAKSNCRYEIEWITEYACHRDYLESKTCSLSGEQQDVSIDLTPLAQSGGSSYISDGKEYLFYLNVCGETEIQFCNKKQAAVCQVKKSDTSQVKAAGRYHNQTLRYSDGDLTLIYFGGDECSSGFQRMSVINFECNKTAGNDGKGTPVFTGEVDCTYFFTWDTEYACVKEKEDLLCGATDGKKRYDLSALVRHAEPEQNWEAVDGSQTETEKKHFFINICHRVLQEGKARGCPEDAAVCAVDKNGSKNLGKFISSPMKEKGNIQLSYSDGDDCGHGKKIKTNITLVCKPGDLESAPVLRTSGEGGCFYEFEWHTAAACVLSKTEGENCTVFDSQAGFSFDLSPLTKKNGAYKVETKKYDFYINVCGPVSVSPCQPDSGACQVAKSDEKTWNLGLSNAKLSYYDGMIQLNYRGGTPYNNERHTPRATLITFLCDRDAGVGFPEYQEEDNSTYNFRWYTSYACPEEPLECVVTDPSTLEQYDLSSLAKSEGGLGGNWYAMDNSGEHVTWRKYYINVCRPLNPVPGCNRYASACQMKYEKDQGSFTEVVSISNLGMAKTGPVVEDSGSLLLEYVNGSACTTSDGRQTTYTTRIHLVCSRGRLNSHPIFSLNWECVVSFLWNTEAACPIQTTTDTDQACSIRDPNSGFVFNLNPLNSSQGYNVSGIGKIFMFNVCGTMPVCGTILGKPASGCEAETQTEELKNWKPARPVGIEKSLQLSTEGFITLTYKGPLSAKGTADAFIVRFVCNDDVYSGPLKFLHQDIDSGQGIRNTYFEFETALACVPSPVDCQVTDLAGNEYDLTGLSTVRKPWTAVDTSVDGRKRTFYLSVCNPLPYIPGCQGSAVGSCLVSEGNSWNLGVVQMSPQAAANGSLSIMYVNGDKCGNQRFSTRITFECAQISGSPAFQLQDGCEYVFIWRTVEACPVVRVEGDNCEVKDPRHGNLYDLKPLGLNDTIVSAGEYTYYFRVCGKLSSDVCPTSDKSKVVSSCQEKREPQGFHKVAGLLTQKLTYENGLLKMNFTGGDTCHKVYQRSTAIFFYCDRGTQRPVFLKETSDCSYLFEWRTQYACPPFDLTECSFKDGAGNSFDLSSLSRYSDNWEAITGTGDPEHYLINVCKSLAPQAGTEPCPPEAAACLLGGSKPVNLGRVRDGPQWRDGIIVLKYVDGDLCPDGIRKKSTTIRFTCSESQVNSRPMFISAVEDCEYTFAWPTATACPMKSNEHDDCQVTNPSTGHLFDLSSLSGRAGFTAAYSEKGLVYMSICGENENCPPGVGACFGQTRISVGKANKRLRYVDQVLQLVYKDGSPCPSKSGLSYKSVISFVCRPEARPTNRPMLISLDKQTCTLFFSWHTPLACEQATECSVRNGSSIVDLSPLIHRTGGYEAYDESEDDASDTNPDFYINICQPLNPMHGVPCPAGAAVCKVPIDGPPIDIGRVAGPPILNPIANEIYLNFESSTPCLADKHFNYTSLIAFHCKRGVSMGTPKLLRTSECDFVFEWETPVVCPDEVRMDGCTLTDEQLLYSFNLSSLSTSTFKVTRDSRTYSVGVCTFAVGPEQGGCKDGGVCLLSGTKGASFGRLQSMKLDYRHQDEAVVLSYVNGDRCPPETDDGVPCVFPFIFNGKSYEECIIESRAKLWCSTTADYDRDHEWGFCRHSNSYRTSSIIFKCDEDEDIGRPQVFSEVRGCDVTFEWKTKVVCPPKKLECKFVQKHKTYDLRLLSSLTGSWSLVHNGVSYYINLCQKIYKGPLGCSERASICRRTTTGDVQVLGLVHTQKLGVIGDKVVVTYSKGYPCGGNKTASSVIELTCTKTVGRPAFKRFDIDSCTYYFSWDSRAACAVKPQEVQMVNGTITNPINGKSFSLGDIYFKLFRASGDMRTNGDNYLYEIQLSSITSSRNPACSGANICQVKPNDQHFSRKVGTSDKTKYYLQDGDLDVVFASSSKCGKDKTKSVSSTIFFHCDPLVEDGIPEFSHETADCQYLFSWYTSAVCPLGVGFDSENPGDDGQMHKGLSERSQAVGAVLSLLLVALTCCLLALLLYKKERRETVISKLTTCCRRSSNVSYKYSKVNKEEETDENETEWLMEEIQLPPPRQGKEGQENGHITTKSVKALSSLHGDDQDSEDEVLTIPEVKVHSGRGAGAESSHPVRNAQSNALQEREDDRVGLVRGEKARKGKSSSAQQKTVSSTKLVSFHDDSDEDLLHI
Chain of UniProt P35579 (P35579 whole entry): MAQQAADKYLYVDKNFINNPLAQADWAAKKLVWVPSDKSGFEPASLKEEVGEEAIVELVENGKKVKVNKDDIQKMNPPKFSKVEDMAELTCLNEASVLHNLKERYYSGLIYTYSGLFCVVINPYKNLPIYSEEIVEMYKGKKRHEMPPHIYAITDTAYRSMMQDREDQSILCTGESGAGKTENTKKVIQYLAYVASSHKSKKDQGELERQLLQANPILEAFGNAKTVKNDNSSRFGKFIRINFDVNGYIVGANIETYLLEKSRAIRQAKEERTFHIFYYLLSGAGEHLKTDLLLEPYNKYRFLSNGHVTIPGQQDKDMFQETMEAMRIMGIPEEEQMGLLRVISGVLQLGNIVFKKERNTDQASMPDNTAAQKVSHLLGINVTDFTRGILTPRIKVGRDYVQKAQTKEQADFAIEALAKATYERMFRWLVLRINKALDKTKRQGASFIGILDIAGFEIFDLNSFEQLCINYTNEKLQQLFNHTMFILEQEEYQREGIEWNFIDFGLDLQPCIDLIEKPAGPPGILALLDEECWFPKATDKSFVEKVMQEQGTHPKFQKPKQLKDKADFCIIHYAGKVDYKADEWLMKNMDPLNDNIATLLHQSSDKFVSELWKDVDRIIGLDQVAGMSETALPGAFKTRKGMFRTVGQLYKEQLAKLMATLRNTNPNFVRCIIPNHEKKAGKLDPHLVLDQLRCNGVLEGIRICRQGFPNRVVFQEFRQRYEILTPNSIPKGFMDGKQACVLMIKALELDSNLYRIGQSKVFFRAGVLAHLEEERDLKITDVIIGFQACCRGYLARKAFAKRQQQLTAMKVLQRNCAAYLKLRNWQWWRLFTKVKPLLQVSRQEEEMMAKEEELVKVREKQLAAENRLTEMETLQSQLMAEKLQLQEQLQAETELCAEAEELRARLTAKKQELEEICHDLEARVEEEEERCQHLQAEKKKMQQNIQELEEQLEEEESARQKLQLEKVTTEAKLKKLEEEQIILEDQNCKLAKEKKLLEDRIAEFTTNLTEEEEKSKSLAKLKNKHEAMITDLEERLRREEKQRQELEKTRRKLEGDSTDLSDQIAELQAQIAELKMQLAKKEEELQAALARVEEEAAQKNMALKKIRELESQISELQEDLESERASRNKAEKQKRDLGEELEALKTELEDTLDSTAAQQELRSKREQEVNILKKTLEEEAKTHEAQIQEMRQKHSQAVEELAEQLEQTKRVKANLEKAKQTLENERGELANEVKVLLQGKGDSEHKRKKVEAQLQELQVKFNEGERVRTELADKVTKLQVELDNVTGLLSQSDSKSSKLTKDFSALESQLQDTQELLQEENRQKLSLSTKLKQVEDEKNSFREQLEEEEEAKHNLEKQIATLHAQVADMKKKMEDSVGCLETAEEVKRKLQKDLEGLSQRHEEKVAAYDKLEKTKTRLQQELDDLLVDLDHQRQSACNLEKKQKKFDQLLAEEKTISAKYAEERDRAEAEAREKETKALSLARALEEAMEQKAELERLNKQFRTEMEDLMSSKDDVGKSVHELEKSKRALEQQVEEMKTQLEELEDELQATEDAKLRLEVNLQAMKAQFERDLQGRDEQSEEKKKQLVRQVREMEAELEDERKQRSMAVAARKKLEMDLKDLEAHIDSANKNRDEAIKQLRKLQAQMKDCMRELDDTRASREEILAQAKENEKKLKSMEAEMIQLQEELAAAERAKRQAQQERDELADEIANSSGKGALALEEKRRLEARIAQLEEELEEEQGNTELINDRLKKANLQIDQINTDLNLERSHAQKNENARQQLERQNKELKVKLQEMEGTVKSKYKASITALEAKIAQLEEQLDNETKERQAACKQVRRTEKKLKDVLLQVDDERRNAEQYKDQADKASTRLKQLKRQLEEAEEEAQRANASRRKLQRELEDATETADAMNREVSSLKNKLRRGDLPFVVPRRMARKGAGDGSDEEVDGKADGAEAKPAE
Chain of UniProt P05187 (P05187 whole entry): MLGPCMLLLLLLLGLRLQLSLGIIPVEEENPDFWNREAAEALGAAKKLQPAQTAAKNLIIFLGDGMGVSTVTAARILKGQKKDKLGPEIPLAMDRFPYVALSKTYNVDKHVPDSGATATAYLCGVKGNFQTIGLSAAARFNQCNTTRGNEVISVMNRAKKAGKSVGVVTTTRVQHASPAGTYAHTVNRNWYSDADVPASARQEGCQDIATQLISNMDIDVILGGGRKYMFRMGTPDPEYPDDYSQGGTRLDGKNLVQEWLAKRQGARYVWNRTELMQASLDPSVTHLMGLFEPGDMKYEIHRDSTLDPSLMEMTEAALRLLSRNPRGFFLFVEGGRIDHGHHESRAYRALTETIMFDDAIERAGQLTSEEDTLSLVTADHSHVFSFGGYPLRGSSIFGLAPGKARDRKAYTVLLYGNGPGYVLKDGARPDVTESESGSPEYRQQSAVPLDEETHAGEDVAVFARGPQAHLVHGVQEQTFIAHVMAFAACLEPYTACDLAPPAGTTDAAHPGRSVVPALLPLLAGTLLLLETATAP

Row | Target | lysine labeling ratio R10:1
1 | ACSL3 (lysine site: K397) (UniProt O95573) | 3.08
2 | GHITM (lysine site: K76) (UniProt Q9H3K2) | 4.44
3 | UniProt O60462 (lysine site: K547) | 4.2
4 | IGF2R (lysine site: K2338) (UniProt P11717) | 1.29 (active)
5 | RPS5 (lysine site: K47) (UniProt P46782) | 1.01 (active)
6 | THBS1 (lysine site: K306) (UniProt P07996) | 2.27
7 | CACYBP (lysine site: K220) (UniProt Q9HB71) | 1.74 (active)
8 | MYH9 (lysine site: K1724) (UniProt P35579) | 1.66 (active)
9 | RPL4 (lysine site: K106) (UniProt P36578) | 2.43
10 | LRP1 (lysine site: K646) (UniProt Q07954) | 1.92 (active)
11 | HSPA8 (lysine site: K246) (UniProt P11142) | 1.78 (active)
12 | UniProt Q12884 (lysine site: K334) | 3.23
13 | UniProt Q13131 (lysine site: K56) | 14.5
14 | UniProt Q7L592 (lysine site: K72) | 0.87 (active)
15 | HSPA5 (lysine site: K521) (UniProt P11021) | 1.53 (active)
16 | IGF2R (lysine site: K1230) (UniProt P11717) | 1.74 (active)
17 | CCT4 (lysine site: K489) (UniProt P50991) | 2.21
18 | SPTAN1 (lysine site: K250) (UniProt Q13813) | 1.09 (active)
19 | CCT8 (lysine site: K400) (UniProt P50990) | 4.01
20 | AHNAK (lysine site: K5443) (UniProt Q09666) | 0.97 (active)

Row | Target | lysine labeling ratio R10:1
21 | UniProt P60842 (lysine site: K54) | 1.77 (active)
22 | CDH13 (lysine site: K178) (UniProt P55290) | 7.63
23 | XRCC5 (lysine site: K36) (UniProt P13010) | 2.42
24 | ROBO1 (lysine site: K304) (UniProt Q9Y6N7) | 3.14
25 | UniProt Q29980 (lysine site: K196) | 4.62
26 | UniProt P05787 (lysine site: K304) | 7.25
27 | PIEZO1 (lysine site: K113) (UniProt Q92508) | 4.13
28 | IARS (lysine site: K641) (UniProt P41252) | 1.71 (active)
29 | UniProt Q13765 (lysine site: K82) | 3.23
30 | TNKS1BP1 (lysine site: K1676) (UniProt Q9C0C2) | 2.22
31 | UniProt Q15149 (lysine site: K3237) | 1.17 (active)
32 | UniProt P05187 (lysine site: K84) | 1.24 (active)
33 | SERBP1 (lysine site: K68) (UniProt Q8NC51) | 5.36
34 | SEMA3C (lysine site: K570) (UniProt Q99985) | 8.1
35 | FRAS1 (lysine site: K549) (UniProt Q86XX4) | 4.59
36 | MYH9 (lysine site: K760) (UniProt P35579) | 3.31
37 | FASN (lysine site: K673) (UniProt P49327) | 2.24
38 | PLXNB2 (lysine site: K941) (UniProt O15031) | 2.31
39 | CHCHD3 (lysine site: K63) (UniProt Q9NX63) | 1.33 (active)
40 | UniProt Q15149 (lysine site: K4348) | 1.12 (active)
